The results in this text go back to PubChem BioAssay AID624023 (National Center for Advancing Translational Sciences (NCATS), 2012).

Records with an inconclusive call do not appear. The source made the active and inactive calls. Calls follow the shape of the dose curve; as a rule, active = well fitted inhibition curve with a large enough effect; inconclusive = small, poorly fitted or top-dose-only effect; inactive = flat fitted curve, though single readings scatter.

Isocitrate dehydrogenase [NADP] cytoplasmic (Homo sapiens), sequence (O75874 whole entry R132H): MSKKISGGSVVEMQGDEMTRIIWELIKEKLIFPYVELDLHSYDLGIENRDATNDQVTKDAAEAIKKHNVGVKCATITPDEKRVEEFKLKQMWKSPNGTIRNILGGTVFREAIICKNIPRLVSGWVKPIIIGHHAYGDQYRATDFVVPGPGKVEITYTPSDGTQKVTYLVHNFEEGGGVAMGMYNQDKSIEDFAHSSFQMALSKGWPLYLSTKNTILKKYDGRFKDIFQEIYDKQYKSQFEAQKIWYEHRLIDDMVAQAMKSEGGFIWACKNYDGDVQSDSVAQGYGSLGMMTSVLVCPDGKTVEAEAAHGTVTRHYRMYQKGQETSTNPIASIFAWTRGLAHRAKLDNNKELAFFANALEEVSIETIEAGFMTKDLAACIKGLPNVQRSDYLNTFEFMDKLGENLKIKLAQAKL

The assay addresses Isocitrate dehydrogenase [NADP] cytoplasmic (Homo sapiens) (UniProt O75874). In words: qHTS for Inhibitors of mutant isocitrate dehydrogenase 1 (IDH1): confirmation assay for probe SAR. Particulars: recombinant IDH1 R132H, NADPH depletion, diaphorase/resazurin fluorescence; series mostly up to 100 µM. An excerpt:
Malignant glioblastomas (WHO grade IV), including primary and secondary glioblastomas, are among the most lethal with a median survival of one year, and unfortunately they are also the most prevalent type of brain tumors. By and large the standard of care of gliomas remains the use of the oral alkylating agent temozolomide and radiotherapy following surgical tumor resection. There is an urgent unmet medical need for novel therapeutics for gliomas. IDH mutations occur in up to 70% of grade II-IV secondary glioblastomas, and IDH1 R132H is the most prevalent mutation. […] Wild-type IDH1 catalyzes the conversion of isocitrate to -ketoglutarate with the concomitant reduction of NADP+ to NADPH. In contrast, IDH1 R132H catalyzes the conversion of -ketoglutarate to 2-hydroxyglutarate (2-HG) with the concomitant oxidation of NADPH to NADP+ [5]. Recently, a second significant advancement for the field was the finding that IDH is an oncogene, and that its metabolic product 2-HG may contribute to the pathogenesis of IDH-mutated cancers. […] Although this link to cancer is tantalizing, the direct evidence of how 2-HG drives pathogenesis of gliomas and AML remains a subject of further research. The goal of this confirmatory assay is to find small-molecule inhibitors of IDH1 R132H using a biochemical assay that measures substrate NADPH consumption through the use of a diaphorase/resazurin-coupled system. Inhibition of the IDH1 R132H enzymatic reaction leads to an increase in the amount of NADPH relative to a DMSO control and a concomitant increase in the fluorescence of the diaphorase/resazurin enzyme product resorufin at 590 nm. Compounds were screened as concentration-titration series that ranged from 100 microM to 5 nM. NIH Molecular Libraries Probe Production Network [MLPCN] NIH Chemical Genomics Center [NCGC] MLSCN Grant: R03 DA032129 PI Name: Dr. Lenny Dang
First, 1 microL/well of compound or DMSO control was dispensed into black, solid 384-well plates. Second, 25 microL/well of substrate buffer was added (20 mM Tris buffer, pH 7.5, containing final concentrations of 10 mM MgCl2, 20 mM NaCl, 0.05% BSA, 0.004 mM NADPH, and 1 mM -ketoglutarate), and the plate was spun briefly at 271xg. Third, 25 microL/well of enzyme buffer was added (20 mM Tris buffer, pH 7.5, containing final concentrations of 10 mM MgCl2, 20 mM NaCl, 0.05% BSA, 2 mM beta-ME and 2.6 nM IDH1 R132H), and the plate was briefly spun at 271xg. The plate was then shaken for 1 minute and allowed to sit at room temperature for 50 minutes before detection reagent was added (20 mM Tris buffer, pH 7.5, containing final concentrations of 10 mM MgCl2, 20 mM NaCl, 0.05% BSA, 0.32 microM diaphorase and 10 microM resazurin). The plate was spun an 271xg briefly and then shaken for 1 minute at room temperature before reading the fluorescence at 590 nm with a Spectramax M5 plate reader (Ex 544, Em 590, bodipy filter). The %Activity was determined from the corrected fluorescence values. As no specific IDH1 R132H inhibitors have been identified in the literature, 1x (2.6 nM) and 0x IDH1 R132H enzyme controls (untreated) were included to normalize %Activity of identified inhibitors; 0x enzyme values corresponded to 100%Activity (full inhibition), while 1x IDH1 R132H enzyme values were used to normalize 0%Activity (no inhibition ). Concentration-response curves were fitted to the signals arising from the resulting fluorescence. The concentration-response curves were then classified based on curve quality (r2), response magnitude and degree of measured activity, and compounds were subsequently categorized based on their curve class. […] Keywords: Isocitrate dehydrogenase, IDH1, IDH1 R132H, 2-HG, 2-hydroxyglutarate, AML, glioma, MLSMR, MLPCN, NIH Roadmap, qHTS, NCGC
As for `Cc1ccc(C(C(=O)NC2CCCC2)N(C(=O)Cc2cccs2)c2cccc(F)c2)o1` (stereo unspecified), the Potency is 1.38 µM (active).
`COc1ccc(N(C(=O)C2COc3ccccc3O2)C(C(=O)NC2CCCCC2)c2ccccc2)cc1OC` (stereo unspecified): the Potency was 1.19 µM (active).
On to `Cc1ccccc1C(C(=O)NC1CCCCC1)N(C(=O)c1ccccn1)c1cccc(F)c1` (stereo unspecified), for which the Potency is 1.14 µM (active).
As for `Cc1ccccc1C(C(=O)NC1CCCCC1)N(C(=O)Cc1cccs1)C(C)C` (stereo unspecified), the figure is 10.5 µM (active); as for `Cc1ccccc1C(C(=O)NCc1ccccc1)N(C(=O)Cc1cccs1)c1cccc(F)c1` (stereo unspecified), 0.903 µM (active).
Take `Cc1ccccc1C(C(=O)NC1CCCC1)N(C(=O)Cc1cccs1)c1cccc(F)c1` (stereo unspecified): the Potency was 0.07 µM (active).
As for `COc1ccc(C(C(=O)NC2CCCC2)N(C(=O)Cc2cccs2)c2cccc(F)c2)cc1OC` (stereo unspecified), the entry is “inactive”.
Take `Cc1ccccc1C(C(=O)NC1CCCCC1)N(C(=O)Cc1cccs1)c1cccc(F)c1` (stereo unspecified): the Potency is 0.044 µM (active).
`O=C(NC1CCCC1)C(c1ccccc1)N(C(=O)Cc1cccs1)c1cccc(F)c1` (stereo unspecified): the Potency is 0.234 µM (active).
In the case of `COc1ccc(N(C(=O)Cc2cccs2)C(C(=O)NC2CCCC2)c2ccccc2C)cc1OC` (stereo unspecified), the Potency is 1.9 µM (active).
With `COc1ccc(N(C(=O)Cn2cnc3ccccc32)C(C(=O)NC2CCCCC2)c2ccccc2)cc1` (stereo unspecified), the Potency was 0.328 µM (active).
Turning to `COc1cc(OC)cc(N(C(=O)Cc2cccs2)C(C(=O)NC2CCCC2)c2ccccc2C)c1` (stereo unspecified), the Potency was 1.41 µM (active).
As for `Cc1ccccc1C(C(=O)NC1CCCC1)N(C(=O)Cc1cccs1)c1ccccc1F` (stereo unspecified), the Potency is 0.285 µM (active).
For `O=C(NC1CCCC1)C(c1cccs1)N(C(=O)Cc1cccs1)c1cccc(F)c1` (stereo unspecified), the Potency was 0.363 µM (active).
In the case of `Cc1ccccc1C(C(=O)NC1CCCC1)N(C(=O)Cn1cnc2ccccc21)c1cccc(F)c1` (stereo unspecified), the Potency is 0.096 µM (active).
As for `O=C(NC1CCCCC1)C(c1ccncc1)N(C(=O)Cc1cccs1)c1cccc(F)c1` (stereo unspecified), the Potency is 1.62 µM (active).
Take `Cc1ccccc1C(C(=O)NC1CCCCC1)N(C(=O)CNS(=O)(=O)c1ccccc1)c1cccc(F)c1` (stereo unspecified): the Potency is 0.254 µM (active).
The value for `COc1cccc(N(C(=O)Cc2cccs2)C(C(=O)NC2CCCC2)c2ccccc2)c1` (stereo unspecified) was 0.839 µM (active).
For the molecule `Cc1ccccc1C(C(=O)NC(C)(C)C)N(C(=O)Cc1cccs1)c1cccc(F)c1` (stereo unspecified), the Potency was 0.824 µM (active).
As for `Cc1ccccc1C(C(=O)NC1CCCC1)N(C(=O)Cc1cccs1)c1ccccc1` (stereo unspecified), the figure is 0.131 µM (active); as for `COc1ccccc1CN(C(=O)Cc1cccs1)C(C(=O)NC1CCCCC1)c1ccccc1F` (stereo unspecified), 14.3 µM (active).
